Molecules are shown by their SMILES. Compounds without any hit were thinned out: in the full panel of roughly 79,000, 15% have a hit. The source made the active and inactive calls. Cut-off read from the data, not from the text of the source: active = growth inhibition above about 70%; inactive = the rest.

This test can be described thus: NCI Yeast Anticancer Drug Screen. Data for the sgs1 mgt1 strain (AID 161).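 Note: 0% = growth of cultures given vehicle only.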 The note with it: S. cerevisiae sgs1 mgt1 strain, at 50.0 µM (retest, dose inferred, filed as 5.0), hits give high values. In outline: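 Percent growth inhibition was derived by comparing compound-exposed mutant yeast with vehicle-exposed cultures. The strain carries alterations in DNA damage repair.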
As to `O=[n+]1c2c(n([O-])c3ccc4ccccc4c31)-c1cccc3cccc-2c13`, the growth inhibition is -5% (inactive).

Take `COc1ccc(C(=O)Cc2ccc(Cl)cc2)cc1OC`: the growth inhibition was -17% (inactive).

Take `CCN(CC)CCC(=O)c1ccc(Oc2ccc(C)cc2)cc1`: the growth inhibition is 75% (active).

For `BrC(Br)=C1C(=C(Br)Br)C(Br)C1Br` (stereo not given), the growth inhibition was 94% (active).

On to `O=C(O)C(Cc1cc(I)c(O)c(I)c1)c1ccccc1` (stereo not given), for which the growth inhibition was 38% (inactive).

With `CC1(C)OC2C(COC(c3ccccc3)(c3ccccc3)c3ccccc3)OC(n3ccc(=O)[nH]c3=O)C2O1` (stereo not given), the growth inhibition was 56% (inactive).

As for `Clc1ccc(C2=CCN3CC=C(c4ccc(Cl)cc4)C23)cc1`, the growth inhibition is 46% (inactive).

In the case of `Nc1ccc([N+](=O)[O-])cc1Nc1c2ccccc2nc2ccccc12`, the growth inhibition is 27% (inactive).

As for `COc1c2c3c(ccnc3c3ccccc13)C(=O)N2C`, the growth inhibition was 75% (active).

`O=C1/C(=C/c2ccc([N+](=O)[O-])cc2)CNC/C1=C\c1ccc([N+](=O)[O-])cc1`: the growth inhibition was 99% (active).

`Clc1ccc(-c2nnn3ccccc23)cc1`: the growth inhibition was 12% (inactive).

On to `O=Cc1ccc([N+](=O)[O-])o1`, for which the growth inhibition is 99% (active).

For the compound `CN(C)Cc1cc(C(C)(C)C)cc(C2CCCCC2)c1O`, the growth inhibition was 95% (active).

Regarding `COc1ccc2c(c1)CN([C@@H](C)[C@H]1CC[C@H]3[C@@H]4CC[C@H]5C[C@@H](O)CC[C@]5(C)[C@H]4CC[C@]13C)CO2`, the growth inhibition was 100% (active).

Take `FC(F)(F)c1ccc(NC(=S)SCc2ccc3c(c2)OCO3)cc1`: the growth inhibition is 25% (inactive).

For the compound `Nc1cc(F)c2c(c1F)C(=O)c1cc(F)ccc1-2`, the growth inhibition was 84% (active).

Consider `CC12CCCCC1CCC(Br)C2=O` (stereo not given), for which the growth inhibition was 22% (inactive).

In the case of `CC(C)c1cc(O)c(C(C)(C)C)cc1Cl`, the growth inhibition is 24% (inactive).

With `CCCOC(=O)CCCC(=O)N(CC)CC`, the growth inhibition is -9% (inactive).

Consider `CCOC(=O)c1cc(Cc2ccccc2)c(=O)n(C)c1-c1ccccc1`, for which the growth inhibition is 85% (active).

On to `COS(=O)c1cc(Cl)cc(Cl)c1OC(=O)CSSCC(=O)Oc1c(Cl)cc(Cl)cc1S(=O)OC` (stereo not given), for which the growth inhibition was 99% (active).

Turning to `ICCCCSc1cc(-c2ccccc2)[o+]c2ccccc12`, the growth inhibition was 75% (active).

In the case of `Nc1cc(Cl)c2c(c1)Cc1ccccc1-2`, the growth inhibition was 96% (active).

Regarding `Cc1ccc(S(=O)(=O)NCCSSCCNS(=O)(=O)c2ccc(C)cc2)cc1`, the growth inhibition is 98% (active).

`OC(Cc1cccnc1)(c1ccccc1)c1ccc(Cl)cc1` (stereo not given): the growth inhibition was 79% (active).

With `Cc1ccc(C2=CC(=O)/C(=C\C(=O)c3ccc(Cl)cc3)O2)cc1`, the growth inhibition was 17% (inactive).

With `O=C(Nc1ncnc2c1ncn2C1CC(O)C(CO)O1)c1ccccc1` (stereo not given), the growth inhibition is 1% (inactive).

Regarding `O=C1CSC(=S)N1c1ccc(F)cc1F`, the growth inhibition was 78% (active).

On to `CCCOC(=O)C(Br)C(Br)C(=O)OCCC` (stereo not given), for which the growth inhibition was 100% (active).

Take `c1ccc2nc3[nH]c4ccccc4c3cc2c1`: the growth inhibition is 40% (inactive).

On to `O=S(=O)(c1ccc(NC(=S)NCc2ccncc2)cc1)N1CCCCC1`, for which the growth inhibition is -13% (inactive).

For `Nc1ccccc1Sc1ccccc1`, the growth inhibition was 66% (inactive).

With `CCC(Cl)COP(=O)(OCC(Cl)CC)OC(c1ccc(Cl)c(Cl)c1)P(=O)(OCC(Cl)CC)OCC(Cl)CC` (stereo not given), the growth inhibition is 7% (inactive).

Take `O=C(O)/C=C\c1cc2ccccc2c2ccccc12`: the growth inhibition is 98% (active).

`COC(=O)C1C2CC3c4[nH]c5cc(OC)c(Br)cc5c4CCN3CC2CC(OC(=O)c2cc(OC)c(OC)c(OC)c2)C1OC` (stereo not given): the growth inhibition is 82% (active).

For `Cc1c2ccnc(-c3ccc(F)cc3)c2cc2c1[nH]c1ccccc12`, the growth inhibition is 48% (inactive).

On to `COc1cc2cc[n+]3c4ccc([N+](=O)[O-])cc4ccc3c2cc1OC`, for which the growth inhibition was 80% (active).

In the case of `CCCCCCCCC1N(C)CCCN1C`, the growth inhibition is 98% (active).

As to `CC1(C)OC2C(COC(c3ccccc3)(c3ccccc3)c3ccccc3)OC(n3cnc4c(=O)[nH]cnc43)C2O1` (stereo not given), the growth inhibition is 99% (active).

As for `COc1cccc2c1C(=O)c1c(O)c3c(c(O)c1C2=O)C[C@@](O)(C(=O)CO)C[C@@H]3OC1CC(N(C)C)C(O)C(C)O1` (stereo not given in full), the growth inhibition was 97% (active).

The values are drawn from PubChem BioAssay (NCI).
